Results published in PubChem BioAssay AID588334 (Broad Institute, 2011).
Screen size: about 300,000 compounds; about 2,300 (0.77%) were called active.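 Rule for the calls: active = mean activation of at least 80% with every replicate also reaching 80%; inconclusive = mean reaches 80% but some replicate falls short; inactive = the rest.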 The full list was thinned out, with actives kept by preference.

Experiment: activators of MITF-driven TRPM1 promoter reporter, primary screen, cell-based, SK-MEL-5, luciferase, single point (AID 588334);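 note: 0% = neutral control wells and 100% = parthenolide positive control wells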
Settings: SK-MEL-5 TRPM1-promoter luciferase, 24 h; at 12.5 µM; hits give high values; % of positive control, neutral wells = 0

SMILES | activation
CCN(CC)S(=O)(=O)c1ccc(C)c(NC(=O)COc2ccc(Br)cc2Cl)c1 | -17.2% (inactive)
COc1cc(/C=C/CNC[C@H]2O[C@@H](n3cnc(C(N)=O)n3)[C@H](O)[C@@H]2O)ccc1O | -8.98% (inactive)
C=CCNC(=O)/C=C/c1ccc(C(C)C)cc1 | 89.4% (active)
COC(=O)C1C(=O)c2c([nH]c(C(=O)OCCSC)c2C)CC1C (stereo not given) | 92.2% (active)
Cc1nn(-c2ccccc2)c2c1C(c1cccc([N+](=O)[O-])c1)N(c1ccccc1)C(=O)N2 (stereo not given) | -8.33% (inactive)
Cc1ccn(-c2cccc(-n3ccc(C)n3)n2)n1 | 119% (active)
COc1cc(C2CC(=O)Oc3cc(OC)c(OC)c(OC)c32)cc(OC)c1OC (stereo not given) | 1.92% (inactive)
Nc1ccc(-c2nnc(-c3ccccc3)o2)cc1 | 27.8% (inactive)
O=C1CC[C@@H]2CC3(C[C@@H]4CCN1[C@H]24)Nc1cc([N+](=O)[O-])ccc1NC3=NC1CCCCC1 (stereo not given in full) | 3.73% (inactive)
O=C(NN=Cc1ccccc1O)NN=Cc1ccccc1O | -21.8% (inactive)
COC(=O)Cc1[nH]n(-c2nc3ccccc3s2)c(=O)c1C(C)=Nc1ccc(OC)cc1 | -94.9% (inactive)
Cc1ccc(C(=O)Nc2ccccc2-c2ccccc2)cc1S(=O)(=O)Nc1ccccc1 | 3.07% (inactive)
CCc1ccc(NC(=O)Cn2nnc(C(=O)NCc3ccc4c(c3)OCO4)c2N)cc1 | -0.586% (inactive)
CCCCNc1c(-c2ccc(OC)c(Sc3ccc(OC)cc3)c2)nc2ccc(Cl)cn12 | 4.02% (inactive)
O=C(NNc1ncnc2c1cnn2-c1ccccc1)c1ccco1 | 2.51% (inactive)
COc1cc(OC)c(C(=O)NNC(=O)c2ccccc2-n2cccc2)cc1OC | 7.14% (inactive)
Cc1ccc(-c2csc(NC3OC(=O)c4ccccc43)n2)cc1 (stereo not given) | -32.1% (inactive)
CC(C)CNC(=S)NC(=O)c1ccc(Cl)cc1 | 112% (active)
CCCCc1ccc(NC(=S)NCCCN2CCOCC2)cc1 | 13.8% (inactive)
CC(=O)OCC1(O)CC23CCC4c5ccoc5CCC4(C)C2CCC1C3 (stereo not given) | -8.62% (inactive)
Cc1occc1C(=O)NNC(=S)NCC(C)C | -2.13% (inactive)
CCC1([N+](=O)[O-])COC(c2ccc(C)cc2)OC1 (stereo not given) | 1.68% (inactive)
O=S(=O)(O)c1cc2onnc2c2ccccc12 | -3.61% (inactive)
O=C(O)c1ccc(S(=O)(=O)c2ccccc2)s1 | -11% (inactive)
Oc1ccc(-n2nnnc2SCc2c(F)cccc2Cl)cc1 | 0.316% (inactive)
